# Activity calls are given as the source filed them. Unless noted, the rule behind the calls is not given here.
# Columns and labels:
# [1] = anti-His antibody binders, primary screen, artefact control for SMM control protein annotation, biochemical, small-molecule microarray, 635 nm fluorescence (AID 1128); conditions: anti-His Alexa647 antibody binding, higher = more signal;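 note: score merges feature fluorescence with signal-to-noise for each printed compound spot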
# [2] = test system: Human papillomavirus type 1a E7 protein (residues 1-88); experiment: HPV1a E7 small-molecule binders, primary screen, biochemical, small-molecule microarray, residues 1-88, 635 nm (AID 1129); conditions: small-molecule microarray binding, fluorescence 635 nm; higher = more signal
# [3] = molecular target: Focal adhesion kinase 1 (Homo sapiens) (UniProt Q05397); experiment: small-molecule microarray binders of FAK, primary screen, biochemical, 635/667 nm fluorescence, BSA, DTT (AID 1130); conditions: PTK2 binding, 635 nm fluorescence, higher = more signal;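 note: composite of spot emission at 667 nm and signal to noise over triplicate slides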
# Sequence of Focal adhesion kinase 1 (Homo sapiens) (Q05397 whole entry, looked up): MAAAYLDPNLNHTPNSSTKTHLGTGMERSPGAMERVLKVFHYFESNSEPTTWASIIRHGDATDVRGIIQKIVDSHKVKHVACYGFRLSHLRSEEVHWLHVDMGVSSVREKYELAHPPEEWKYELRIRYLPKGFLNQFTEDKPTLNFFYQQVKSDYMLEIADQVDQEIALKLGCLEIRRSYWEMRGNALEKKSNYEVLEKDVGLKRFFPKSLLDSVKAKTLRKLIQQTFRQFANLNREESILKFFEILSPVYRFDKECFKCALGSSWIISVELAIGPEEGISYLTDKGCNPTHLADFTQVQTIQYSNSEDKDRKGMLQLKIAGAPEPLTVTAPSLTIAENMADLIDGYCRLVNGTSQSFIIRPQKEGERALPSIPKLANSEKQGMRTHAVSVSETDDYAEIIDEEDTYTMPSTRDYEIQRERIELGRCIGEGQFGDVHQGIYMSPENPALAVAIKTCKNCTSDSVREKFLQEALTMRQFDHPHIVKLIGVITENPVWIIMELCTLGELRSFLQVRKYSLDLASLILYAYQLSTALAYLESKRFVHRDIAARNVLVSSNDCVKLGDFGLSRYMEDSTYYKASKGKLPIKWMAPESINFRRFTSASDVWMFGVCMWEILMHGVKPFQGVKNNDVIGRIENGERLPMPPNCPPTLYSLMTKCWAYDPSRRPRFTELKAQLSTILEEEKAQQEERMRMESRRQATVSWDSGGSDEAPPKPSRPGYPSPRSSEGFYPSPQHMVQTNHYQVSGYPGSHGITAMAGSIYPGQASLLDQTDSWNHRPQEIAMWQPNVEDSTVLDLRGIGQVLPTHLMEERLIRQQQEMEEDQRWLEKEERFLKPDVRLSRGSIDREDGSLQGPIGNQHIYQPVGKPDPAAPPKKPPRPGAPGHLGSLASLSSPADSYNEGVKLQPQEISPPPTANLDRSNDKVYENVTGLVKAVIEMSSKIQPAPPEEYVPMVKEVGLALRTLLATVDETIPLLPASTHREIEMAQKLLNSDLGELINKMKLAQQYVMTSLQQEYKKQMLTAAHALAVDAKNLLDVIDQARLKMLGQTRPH
# [4] = test system: Fibrinogen (Alexa647-labelled); experiment: fibrinogen binders on compound microarrays, profiling panel, artefact control for SMM control-protein annotation, biochemical, small-molecule microarray, 635/667 nm fluorescence (AID 1131); conditions: fibrinogen-A647 binding fluorescence, higher = more signal;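 note: z-score merges 667 nm fluorescence with per-spot signal-to-noise over triplicate slides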
# [5] = molecular target: Follistatin (Homo sapiens) (UniProt P19883); experiment: follistatin binders on small-molecule microarrays, primary screen, biochemical, small-molecule microarray, 635/667 nm fluorescence (AID 1132); conditions: FST binding, 635 nm fluorescence, higher = more signal
# Sequence of Follistatin (Homo sapiens) (P19883 whole entry, looked up): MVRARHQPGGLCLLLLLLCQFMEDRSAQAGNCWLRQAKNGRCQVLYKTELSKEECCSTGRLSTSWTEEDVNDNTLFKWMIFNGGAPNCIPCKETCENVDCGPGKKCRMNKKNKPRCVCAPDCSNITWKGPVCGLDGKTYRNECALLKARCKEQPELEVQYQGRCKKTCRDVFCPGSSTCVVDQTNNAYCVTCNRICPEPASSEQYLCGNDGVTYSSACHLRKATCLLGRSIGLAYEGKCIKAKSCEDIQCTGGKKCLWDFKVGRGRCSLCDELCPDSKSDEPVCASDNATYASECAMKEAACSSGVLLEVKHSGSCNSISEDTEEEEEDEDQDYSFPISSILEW
# [6] = molecular target: Fibroblast growth factor 2 (Homo sapiens) (UniProt P09038); experiment: FGF2 binders on small-molecule microarrays, primary screen, biochemical, small-molecule microarray, 635/667 nm fluorescence (AID 1133); conditions: small-molecule microarray binding, FGF2, fluorescence 635/667; higher = more signal
# Sequence of Fibroblast growth factor 2 (Homo sapiens) (P09038 whole entry, looked up): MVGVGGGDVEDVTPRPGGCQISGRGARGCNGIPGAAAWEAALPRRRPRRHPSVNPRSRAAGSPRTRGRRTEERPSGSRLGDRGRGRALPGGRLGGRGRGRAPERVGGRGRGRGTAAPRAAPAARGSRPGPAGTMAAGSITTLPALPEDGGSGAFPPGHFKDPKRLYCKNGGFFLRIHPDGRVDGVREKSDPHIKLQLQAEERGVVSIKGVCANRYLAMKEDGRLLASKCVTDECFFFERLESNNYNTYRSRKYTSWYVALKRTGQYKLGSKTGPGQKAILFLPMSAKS
# [7] = mitochondrial membrane potential change in A549 cells, profiling panel, cell-based, JC-1 fluorescence, basal, 24 h, 100 nL (AID 1138); conditions: higher = more signal;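 note: A549 lung adenocarcinoma cells under basal conditions with no added stimulus; test concentration not given here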
# Lefty1 = Lefty1 binders on small-molecule microarrays, primary screen, biochemical, small-molecule microarray, 635/667 nm fluorescence (AID 1139); conditions: small-molecule microarray binding, fluorescence 635/667; higher = more signal
# [8] = test system: wheat germ agglutinin (Triticum aestivum), Alexa647-labelled; experiment: wheat germ agglutinin binders on compound microarrays, profiling panel, artefact control for SMM control-protein annotation, biochemical, small-molecule microarray, 635/667 nm fluorescence (AID 1140); conditions: WGA-A647 binding, 635 nm fluorescence, higher = more signal;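 note: score merges 667 nm feature emission with signal to noise over triplicate slides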
# [9] = molecular target: Luciferin 4-monooxygenase (Photinus pyralis) (UniProt P08659); experiment: firefly luciferase enzyme inhibitors, primary screen, biochemical, luminescence, purified enzyme, 2006 set (AID 1141); conditions: SteadyGlo luminescence, 30 min, higher = more signal, called active from +8 up or from −8 down;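 note: cell-free assay with purified firefly luciferase at 100 ng per well in PBS; test concentration not given here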
# Sequence of Luciferin 4-monooxygenase (Photinus pyralis) (P08659 whole entry, looked up): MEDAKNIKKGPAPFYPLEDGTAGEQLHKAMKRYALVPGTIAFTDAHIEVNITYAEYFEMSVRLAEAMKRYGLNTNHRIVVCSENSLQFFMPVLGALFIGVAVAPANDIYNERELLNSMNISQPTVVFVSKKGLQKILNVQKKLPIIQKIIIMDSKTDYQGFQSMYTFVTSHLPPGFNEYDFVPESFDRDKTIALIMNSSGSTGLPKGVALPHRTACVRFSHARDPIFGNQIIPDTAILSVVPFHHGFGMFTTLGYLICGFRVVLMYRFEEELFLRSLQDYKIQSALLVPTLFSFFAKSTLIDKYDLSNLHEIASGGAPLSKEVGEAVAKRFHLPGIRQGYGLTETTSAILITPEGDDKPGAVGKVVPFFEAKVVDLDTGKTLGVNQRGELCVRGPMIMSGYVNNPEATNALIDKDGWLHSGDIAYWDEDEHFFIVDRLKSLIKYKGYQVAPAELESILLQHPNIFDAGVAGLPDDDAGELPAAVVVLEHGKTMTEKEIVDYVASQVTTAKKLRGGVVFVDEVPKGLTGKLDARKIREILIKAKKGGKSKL
# [10] = test system: Wnt5a (protein binding on small-molecule microarray); experiment: Wnt5a binders on small-molecule microarray, primary screen, biophysical, 635/667 nm fluorescence (AID 1142); conditions: 635 nm fluorescence, higher = more signal;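 note: fluorescence read at 667 nm with signal to noise per printed feature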
# [11] = cell viability in Huh7 cells, primary screen, cytotoxicity control for HCV replication inhibitor project, CellTiter-Glo luminescence, basal, 48 h (AID 1143); conditions: Huh7 HCV replicon, higher = more signal, called active from +8 up or from −8 down;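 note: Huh7 hepatoma cells carrying a hepatitis C replication reporter with no stimulus; test concentration not given here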
# [12] = P. aeruginosa biofilm formation inhibitors, primary screen, PAO1 strain, BacTiter-Glo luminescence, LB-PBS (AID 1144); conditions: 12 h, higher = more signal
# [13] = CREB reporter modulators without forskolin, primary screen, cell-based, PC12, CRE-LacZ reporter, unstimulated (AID 1145); conditions: no forskolin, luminescence, 4.5 h, higher = more signal, called active from +8 up or from −8 down
# [14] = CREB reporter modulators under forskolin, primary screen, cell-based, PC12, CRE-LacZ reporter, forskolin-stimulated (AID 1146); conditions: luminescence, 4.5 h, higher = more signal, called active from +8 up or from −8 down;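 note: PC12 cells with 6xCRE LacZ reporter stimulated by forskolin 10 µM; beta-galactosidase reporter signal reflecting CREB driven transcription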
# [15] = molecular target: Streptavidin (Streptomyces avidinii) (UniProt P22629); experiment: streptavidin binders on small-molecule microarray, primary screen, artefact control for SMM compound annotation, biophysical, 635/667 nm fluorescence (AID 1147); conditions: streptavidin binding, higher = more signal;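 note: signal reflects streptavidin binding to arrayed compounds as a control protein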
# Sequence of Streptavidin (Streptomyces avidinii) (P22629 whole entry, looked up): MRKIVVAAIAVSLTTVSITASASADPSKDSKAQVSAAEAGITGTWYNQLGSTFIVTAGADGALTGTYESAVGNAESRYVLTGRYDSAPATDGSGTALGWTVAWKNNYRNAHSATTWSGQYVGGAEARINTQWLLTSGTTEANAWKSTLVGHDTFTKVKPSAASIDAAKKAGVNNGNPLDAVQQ
# [16] = small-molecule binders of probe aInhba, primary screen, biochemical, small-molecule microarray, 635/667 nm fluorescence (AID 1148); conditions: higher = more signal;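 note: score merges 667nm spot fluorescence with signal-to-noise for antibody binding to printed compounds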
# Torsin-1A (Homo sapiens) [17] = molecular target: Torsin-1A (Homo sapiens) (UniProt O14656); experiment: torsin A binders from cell lysate, primary screen, small-molecule microarray, wild-type, 635/667 nm (AID 1149); conditions: COS7 hTOR1A-WT lysate, 635 nm fluorescence, higher = more signal
# Sequence of Torsin-1A (Homo sapiens) (O14656 whole entry, looked up): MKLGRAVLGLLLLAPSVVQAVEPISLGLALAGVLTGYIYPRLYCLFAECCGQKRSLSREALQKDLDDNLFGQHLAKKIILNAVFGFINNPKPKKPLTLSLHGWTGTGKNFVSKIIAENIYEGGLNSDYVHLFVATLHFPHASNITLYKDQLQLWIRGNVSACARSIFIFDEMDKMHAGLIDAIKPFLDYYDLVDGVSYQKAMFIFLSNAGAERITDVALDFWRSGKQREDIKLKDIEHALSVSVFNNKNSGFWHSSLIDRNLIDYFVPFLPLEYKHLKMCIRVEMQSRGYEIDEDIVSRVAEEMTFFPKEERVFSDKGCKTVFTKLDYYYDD
# Torsin-1A (Homo sapiens) [18] = molecular target: Torsin-1A (Homo sapiens) (UniProt O14656); experiment: small-molecule binders of mutant TOR1A in lysate, primary screen, cell lysate, small-molecule microarray, COS7 lysate, 635/667 nm fluorescence (AID 1150); conditions: COS7 hTOR1A mutant lysate, 635 nm fluorescence, higher = more signal;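 note: score pools 667 nm emission and signal to noise measuring lysate protein binding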
# [19] = test system: Sonic hedgehog protein (Shh); experiment: small-molecule binders of Shh protein, primary screen, biochemical, small-molecule microarray, 635/667 nm fluorescence (AID 1151); conditions: small-molecule microarray binding, 635 nm fluorescence; higher = more signal;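 note: Shh protein binding to compounds spotted on small-molecule microarray slides; score combines spot fluorescence intensity with signal-to-noise across triplicate slides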
SMILES,composite z-score [1],composite z-score [2],composite z-score [3],composite z-score [4],composite z-score [5],composite z-score [6],z-score [7],composite z-score (Lefty1),composite z-score [8],z-score [9],composite z-score [10],z-score [11],z-score [12],z-score [13],z-score [14],composite z-score [15],composite z-score [16],composite z-score (Torsin-1A (Homo sapiens) [17]),composite z-score (Torsin-1A (Homo sapiens) [18]),composite z-score [19]
CN1C(=O)C2C(C3CC3)C=C3CN(Cc4cccc(Cl)c4)[C@@H]([C@@H](O)Cc4ccccc4)C3C2C1=O (stereo not given in full),0.162,1.18,1.09,0.862,0.662,0.845,1.35,1.45,0.344,-0.785 (inactive),-0.103,-1.85 (inactive),-0.0257 (inactive),5.58 (inactive),0.349 (inactive),0.599,-0.0221,0.667,0.342,1.78
C=CCNC(=O)[C@@H]1[C@H]2C(=O)O[C@H](c3ccccc3)[C@H](c3ccccc3)N2[C@H](c2ccc(OCCO)cc2)[C@@]12C(=O)Nc1ccc(C#CC3(O)CCCCCC3)cc12,2.64,1.18,0.245,0.891,1.34,0.755,-1.21,0.497,1.04,-0.467 (inactive),0.407,-5.36 (inactive),-1.17 (inactive),0.155 (inactive),0.856 (inactive),0.981,0.0082,0.507,0.827,0.938
O=C1O[C@@H](c2ccccc2)[C@@H](c2ccccc2)N2[C@@H](c3ccc(OCCO)cc3)[C@]3(C(=O)Nc4ccc(C#CC5(O)CCCCCC5)cc43)[C@@H](C(=O)O)[C@H]12,2.8,1.18,1.24,0.832,0.776,0.155,0.741,0.68,0.601,-2.86 (inactive),0.213,-0.72 (inactive),-0.448 (inactive),-0.0246 (inactive),0.371 (inactive),0.351,-0.0695,0.562,0.695,0.633
COCCOC(=O)N1C(=O)[C@@]2(c3cc(C#Cc4ccc(OC)cc4)ccc31)[C@H](c1ccc(OCCO)cc1)N1[C@H](c3ccccc3)[C@H](c3ccccc3)OC(=O)[C@H]1[C@@H]2C(=O)NC[C@H](O)c1ccccc1,1.2,1.17,1.32,0.941,1.33,1.19,-0.936,0.979,1.05,-0.563 (inactive),0.316,-1.07 (inactive),-0.367 (inactive),-0.463 (inactive),0.003 (inactive),0.769,0.0301,0.677,0.603,1.5
CN(C)CCCNC(=O)[C@@]1(Cc2ccccc2I)c2ccccc2C(=O)N(C2CCCCC2)[C@H]1c1ccc(CO)cc1,0.743,1.2,0.732,1.01,0.872,0.156,-1.42,0.27,1.2,0.371 (inactive),0.418,-5.91 (inactive),1.69 (inactive),2.12 (inactive),1.76 (inactive),1.19,0.41,0.305,0.794,0.618
CC(C)C[C@@H]1NC(=O)[C@@]23C(=O)N[C@@H](Cc4ccccc4)C2[C@H](C)[C@@]2(C)O[C@H]2C3/C=C/C/C=C\CNC(=O)CNC1=O (stereo not given in full),0.256,0.088,-0.0353,0.177,0.929,0.766,-0.0173,0.938,0.375,-0.321 (inactive),-0.0717,-1.91 (inactive),0.0738 (inactive),-1.05 (inactive),-0.767 (inactive),0.228,-0.179,-0.507,0.939,0.214
CCCCC(=C=CC[C@H](O)c1ccc(CO)o1)CCO,0.149,0.661,0.323,-0.884,0.986,0.662,0.164,0.738,0.0416,-0.783 (inactive),0.0119,0.0865 (inactive),0.0836 (inactive),0.96 (inactive),1.56 (inactive),-0.144,-0.128,1.39,0.587,1.69
COC(=O)C(CC#Cc1ccc2c(c1)[C@]1(C(=O)N2)[C@H](C(=O)N2CCc3cc(OC)c(OC)cc3C2)[C@H]2C(=O)O[C@H](c3ccccc3)[C@H](c3ccccc3)N2[C@@H]1c1ccccc1OCCO)C(=O)OC,1.21,1.19,0.536,0.613,1.4,1.39,-1.64,1.55,1.17,-0.134 (inactive),0.345,-2.91 (inactive),-0.375 (inactive),-0.168 (inactive),0.214 (inactive),1,0.0561,0.885,1.15,1.99
C=C(CCCC)C(=O)CC[C@H](OC(=O)c1ccccc1-c1ccccc1C(=O)O)c1ccc(OCCO)cc1,0.321,0.632,-0.0609,0.0905,0.571,1.26,0.128,1.1,0.708,-1.95 (inactive),0.475,-1.19 (inactive),-1.5 (inactive),-0.35 (inactive),2.12 (inactive),-0.092,0.0614,0.374,0.204,1.91
